According to PubChem BioAssay AID1159580 (chemical genetic matrix, 2015):
The campaign covered roughly 5,500 compounds. About 2,000 (36%) were called active. Inconclusive results (about 18%) are left out. Cut-off read from the data, not from the text of the source: active = normalized growth mostly below about 0.91 (no sharp cut-off); inconclusive = no clear call, values can overlap the other calls; inactive = mostly above about 0.92. Some of the results follow.

Experiment: chemical genetic growth profiling, strain panel (AID 1159580);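 note: tested at 20 µM; growth read once vehicle control cultures reached saturation at 30 °C; 1 = growth at the plate median or of vehicle wells; lower values mean less growth of the strain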
Conditions: growth OD
[1] = S. cerevisiae deletion strains, locus YAL013W, strain DEP1, hits give low values
[2] = S. cerevisiae deletion strains, locus YBR229C, strain ROT2, hits give low values
[3] = S. cerevisiae deletion strains, locus YDL101C, strain DUN1, hits give low values
[4] = S. cerevisiae deletion strains, locus YDR150W, strain NUM1, hits give low values
[5] = S. cerevisiae deletion strains, locus YEL061C, strain CIN8, hits give low values
[6] = S. cerevisiae deletion strains, locus YGR078C, strain PAC10, hits give low values
[7] = S. cerevisiae deletion strains, locus YHR030C, strain SLT2, hits give low values
[8] = S. cerevisiae deletion strains, locus YHR087W, strain rtc3, hits give low values
[9] = S. cerevisiae deletion strains, locus YJL187C, strain SWE1, hits give low values
[10] = S. cerevisiae deletion strains, locus YJR043C, strain POL32, hits give low values
[11] = S. cerevisiae deletion strains, locus YJR075W, strain HOC1, hits give low values
[12] = S. cerevisiae deletion strains, locus YLR039C, strain RIC1, hits give low values
[13] = S. cerevisiae deletion strains, locus YLR058C, strain SHM2 (second series), hits give low values
[14] = S. cerevisiae deletion strains, locus YLR085C, strain ARP6, hits give low values
[15] = S. cerevisiae deletion strains, locus YLR262C, strain YPT6, hits give low values
[16] = S. cerevisiae deletion strains, locus YML094W, strain GIM5, hits give low values
[17] = S. cerevisiae deletion strains, locus YMR219W, strain ESC1, hits give low values
[18] = S. cerevisiae deletion strains, locus YMR263W, strain SAP30, hits give low values
[19] = S. cerevisiae deletion strains, locus YMR307W, strain GAS1, hits give low values
[20] = S. cerevisiae deletion strains, locus YNL153C, strain GIM3, hits give low values
[21] = S. cerevisiae deletion strains, locus YNL298W, strain CLA4 (second series), hits give low values
[22] = S. cerevisiae deletion strains, locus YNL322C, strain KRE1, hits give low values
[23] = S. cerevisiae deletion strains, locus YNR030W, strain Alg12, hits give low values
[24] = S. cerevisiae deletion strains, locus YOL006C, strain TOP1, hits give low values
[25] = S. cerevisiae deletion strains, locus YPL055C, strain LGE1, hits give low values
[26] = S. cerevisiae deletion strains, locus YPL241C, strain CIN2, hits give low values
[27] = S. cerevisiae deletion strains, locus YPR135W, strain CTF4, hits give low values
[28] = S. cerevisiae deletion strains, locus YCL061C, strain MRC1, hits give low values
[29] = S. cerevisiae deletion strains, locus YDL134C, strain PPH21, hits give low values
[30] = S. cerevisiae deletion strains, locus YKL190W, strain CNB1, hits give low values

Measured: normalized growth

COC(=O)c1sccc1NC(=O)C1CC1
inactive: [1] 0.991 | [2] 1 | [3] 0.995 | [4] 0.942 | [5] 0.979 | [6] 0.978 | [7] 1.01 | [8] 0.99 | [9] 0.977 | [10] 1.02 | [11] 0.99 | [12] 1.01 | [13] 0.976 | [14] 0.92 | [15] 1.07 | [16] 0.962 | [17] 0.981 | [18] 0.988 | [19] 1.06 | [20] 1.01 | [21] 1 | [22] 0.979 | [23] 0.989 | [24] 0.982 | [25] 0.97 | [26] 0.97 | [27] 1.03 | S. cerevisiae strains, strain wild type, hits give low values 0.992

COC(=O)C1=C(C)NC(C)=C(C(=O)OC)C1c1ccc(-c2ccsc2C(=O)OC)o1
inactive: [1] 1 | [2] 1 | [28] 0.989 | [3] 1 | [4] 0.941 | [5] 1.03 | [6] 0.994 | [7] 1.05 | [8] 0.985 | [9] 1.01 | [10] 0.994 | [11] 0.946 | [12] 1.05 | [13] 0.999 | [14] 0.992 | [15] 0.999 | [16] 1.01 | [17] 1 | [18] 1 | [19] 0.968 | [20] 0.99 | [21] 1.06 | [22] 0.991 | [23] 1.02 | [24] 1.06 | [25] 0.898 | [26] 0.862 | [27] 1

CCOC(=O)Nc1ccsc1C(=O)OC
inactive: [1] 0.997 | [2] 1 | [28] 0.999 | [3] 0.988 | [29] 1 | [4] 0.975 | [5] 0.974 | [6] 0.986 | [7] 1 | [8] 1 | [10] 1 | [11] 0.986 | [30] 1 | [12] 0.983 | [13] 1 | [14] 0.988 | [15] 0.996 | [16] 0.985 | [17] 1 | [18] 1.02 | [19] 1.07 | [20] 0.987 | [21] 1.02 | [22] 0.983 | [23] 1.01 | [25] 0.981 | [26] 1.08 | [27] 0.947

COC(=O)c1sccc1-c1ccc(/C=C/[N+](=O)[O-])o1
active: S. cerevisiae deletion strains, locus YDL214C, strain PRR2, hits give low values 0.126 | S. cerevisiae deletion strains, locus YDR477W, strain SNF1, hits give low values 0.518 | S. cerevisiae deletion strains, locus YER123W, strain YCK3, hits give low values 0.155 | S. cerevisiae deletion strains, locus YER133W, strain GLC7, hits give low values 0.121 | S. cerevisiae deletion strains, locus YFL009W, strain cdc4, hits give low values 0.718 | S. cerevisiae deletion strains, locus YFR019W, strain FAB1, hits give low values 0.154 | S. cerevisiae deletion strains, locus YGR040W, strain KSS1, hits give low values 0.551 | S. cerevisiae deletion strains, locus YGR052W, strain FMP48, hits give low values 0.268 | [7] 0.0849 | S. cerevisiae deletion strains, locus YHR079C, strain IRE1, hits give low values 0.113 | S. cerevisiae deletion strains, locus YHR082C, strain KSP1, hits give low values 0.178 | S. cerevisiae deletion strains, locus YHR205W, strain SCH9, hits give low values 0.509 | S. cerevisiae deletion strains, locus YJL095W, strain BCK1, hits give low values 0.126 | S. cerevisiae deletion strains, locus YJL157C, strain FAR1, hits give low values 0.14 | S. cerevisiae deletion strains, locus YJR066W, strain TOR1 (second series), hits give low values 0.0869 | S. cerevisiae deletion strains, locus YJR066W, strain TOR1, hits give low values 0.103 | S. cerevisiae deletion strains, locus YKL067W, strain YNK1, hits give low values 0.185 | S. cerevisiae deletion strains, locus YLR113W, strain HOG1, hits give low values 0.181 | S. cerevisiae deletion strains, locus YLR133W, strain CKI1, hits give low values 0.638 | S. cerevisiae deletion strains, locus YLR403W, strain SFP1, hits give low values 0.517 | S. cerevisiae deletion strains, locus YML070W, strain DAK1, hits give low values 0.111 | S. cerevisiae deletion strains, locus YMR205C, strain PFK2 (second series), hits give low values 0.704 | S. cerevisiae deletion strains, locus YNL020C, strain ARK1, hits give low values 0.702 | S. cerevisiae deletion strains, locus YNL183C, strain NPR1, hits give low values 0.0989 | S. cerevisiae deletion strains, locus YOL136C, strain PFK27, hits give low values 0.107 | S. cerevisiae deletion strains, locus YOR231W, strain MKK1, hits give low values 0.135 | S. cerevisiae deletion strains, locus YPL031C, strain PHO85, hits give low values 0.25 | S. cerevisiae deletion strains, locus YPL153C, strain RAD53, hits give low values 0.0913 | S. cerevisiae deletion strains, locus YPL204W, strain HRR25, hits give low values 0.091 | S. cerevisiae deletion strains, locus YPL256C, strain CLN2, hits give low values 0.147
inactive: S. cerevisiae deletion strains, locus YBL105C, strain PKC1, hits give low values 0.964 | S. cerevisiae deletion strains, locus YBR135W, strain CKS1, hits give low values 0.96 | S. cerevisiae deletion strains, locus YBR136W, strain MEC1, hits give low values 0.968 | S. cerevisiae deletion strains, locus YBR160W, strain CDC28, hits give low values 0.952 | S. cerevisiae deletion strains, locus YDL017W, strain CDC7, hits give low values 0.974 | S. cerevisiae deletion strains, locus YDL028C, strain MPS1, hits give low values 0.959 | S. cerevisiae deletion strains, locus YDL108W, strain KIN28, hits give low values 0.965 | S. cerevisiae deletion strains, locus YDR052C, strain DBF4, hits give low values 0.981 | S. cerevisiae deletion strains, locus YDR226W, strain ADK1, hits give low values 0.961 | S. cerevisiae deletion strains, locus YFR003C, strain YPI1, hits give low values 0.966 | S. cerevisiae deletion strains, locus YFR028C, strain CDC14, hits give low values 0.978 | S. cerevisiae deletion strains, locus YGR092W, strain DBF2, hits give low values 0.874 | S. cerevisiae deletion strains, locus YIL147C, strain SLN1, hits give low values 0.964 | S. cerevisiae deletion strains, locus YJL128C, strain PBS2, hits give low values 0.907 | S. cerevisiae deletion strains, locus YJR016C, strain ILV3, hits give low values 0.974 | S. cerevisiae deletion strains, locus YKL048C, strain ELM1, hits give low values 0.939 | S. cerevisiae deletion strains, locus YKL101W, strain HSL1, hits give low values 0.886 | S. cerevisiae deletion strains, locus YKL203C, strain TOR2, hits give low values 0.893 | S. cerevisiae deletion strains, locus YNL006W, strain LST8, hits give low values 0.958 | S. cerevisiae deletion strains, locus YNL207W, strain RIO2, hits give low values 0.977 | S. cerevisiae deletion strains, locus YNL307C, strain MCK1 (second series), hits give low values 0.823 | S. cerevisiae deletion strains, locus YOR061W, strain CKA2, hits give low values 0.729 | S. cerevisiae deletion strains, locus YOR119C, strain RIO1, hits give low values 0.875 | S. cerevisiae deletion strains, locus YOR329C, strain SCD5, hits give low values 0.965 | S. cerevisiae deletion strains, locus YPL209C, strain IPL1, hits give low values 0.969 | S. cerevisiae deletion strains, locus YPR025C, strain CCL1, hits give low values 0.955 | S. cerevisiae deletion strains, locus YPR106W, strain ISR1, hits give low values 0.959 | S. cerevisiae deletion strains, locus YPR111W, strain DBF20, hits give low values 0.961 | S. cerevisiae deletion strains, strain NNK1, hits give low values 0.963

COC(=O)c1sccc1-c1ccc(C(C)=O)o1
active: [14] 0.751 | [22] 0.935 | [23] 0.885 | [24] 0.727
inactive: [1] 0.956 | [2] 0.975 | [3] 0.953 | [29] 0.974 | [4] 0.982 | [5] 0.949 | [6] 0.947 | [7] 0.722 | [8] 0.97 | [10] 0.977 | [11] 0.956 | [30] 0.976 | [12] 0.945 | [13] 0.965 | [15] 0.961 | [16] 0.898 | [17] 0.978 | [18] 0.977 | [20] 0.982 | [21] 0.841 | [25] 0.974 | [26] 0.891 | [27] 0.773

COC(=O)C1C2CC3c4[nH]c5cc(OC)ccc5c4CCN3CC2CC(OC(=O)c2cc(OC)c(OC)c(OC)c2)C1OC (configuration not stated)
inactive: [1] 0.996 | S. cerevisiae deletion strains, locus YAL040C, strain CLN3, hits give low values 1.07 | S. cerevisiae deletion strains, locus YDR363W, strain ESC2, hits give low values 1 | S. cerevisiae deletion strains, locus YER002W, strain NOP16, hits give low values 0.99 | [11] 1 | [18] 1 | S. cerevisiae deletion strains, locus YNL128W, strain TEP1, hits give low values 0.98 | S. cerevisiae deletion strains, locus YNL175C, strain NOP13, hits give low values 1 | S. cerevisiae deletion strains, locus YNL197C, strain WHI3, hits give low values 0.989 | S. cerevisiae deletion strains, locus YNL224C, strain SQS1, hits give low values 1.04 | S. cerevisiae deletion strains, locus YOR083W, strain WHI5 (second series), hits give low values 0.934 | [25] 1.02
